Records with an inconclusive call do not appear. Active and inactive are the calls of the source. Unless noted, calls follow the shape of the dose curve; as a rule, active = well fitted curve in the direction sought with a large enough effect in the repeat runs; inconclusive = weak or mixed curves; inactive = no such curve, though single readings can be large; an effect the other way counts as inactive or inconclusive.
What was measured:
[1] = qHTS assay to identify small molecule agonists of the TGF-beta/Smad signaling pathway (AID 1346859; active = well fitted activation curve with a large enough effect in the signal ratio in the repeat runs, not every such curve was filed as active; the % refers to the signal ratio; also: series mostly up to about 77 µM)
How it was run: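 Beta-lactamase reporter activity downstream of Smad binding elements was measured in stably transfected HEK 293T cells; compounds were incubated for 5 hr, substrate for 2 hr at room temperature.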

[2] = target: Thyrotropin-releasing hormone receptor (Homo sapiens) (UniProt P34981); assay: qHTS assay to identify small molecule antagonists of the thyrotropin-releasing hormone receptor (TRHR) signaling pathway (AID 1346877; active = well fitted inhibition curve with a large enough effect in the repeat runs, not every such curve was filed as active; also: series mostly up to about 51 µM)
Chain of Thyrotropin-releasing hormone receptor (Homo sapiens) (P34981 whole entry, looked up): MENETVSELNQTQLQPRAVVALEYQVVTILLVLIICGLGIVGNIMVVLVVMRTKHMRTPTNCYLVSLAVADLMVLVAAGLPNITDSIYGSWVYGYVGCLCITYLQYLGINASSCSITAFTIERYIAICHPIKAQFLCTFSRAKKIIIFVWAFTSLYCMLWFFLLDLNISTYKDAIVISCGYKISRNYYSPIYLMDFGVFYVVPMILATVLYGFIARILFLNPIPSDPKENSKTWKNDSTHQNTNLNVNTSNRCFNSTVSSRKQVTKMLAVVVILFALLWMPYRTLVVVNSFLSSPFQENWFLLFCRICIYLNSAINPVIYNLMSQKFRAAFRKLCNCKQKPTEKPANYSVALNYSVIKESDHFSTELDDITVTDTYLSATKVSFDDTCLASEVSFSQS
How it was run: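 In this cell-based calcium flux format, HEK293 cells expressing TRHR received test compound for 5 min before the agonist TRH (1 nM final). Dye loading lasted 2 h at 37 °C.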

[3] = target: Thyrotropin-releasing hormone receptor (Homo sapiens) (UniProt P34981); assay: qHTS assay to identify small molecule agonists of the thyrotropin-releasing hormone receptor (TRHR) signaling pathway (AID 1346891; calls by dose curve; also: series mostly up to about 58 µM)
How it was run: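 Overnight-plated (18 h, 37 °C, 5% CO2) TRHR-Hek293 cells; 2 h calcium dye at 37 °C; compound in DMSO; 3-min kinetic fluorescence read.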

[4] = Human pregnane X receptor (PXR) small molecule agonists, qHTS cell viability counter screen (AID 1346977); also: nearly all actives have a fitted effect of over 50% in size
How it was run: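 After a 5hr pre-incubation, PXR-Luc HepG2 cells received compounds plus positive control in DMSO and were kept 24hr at 37C. Cell viability was quantified by fluorescence from CellTiter-Fluor added for the final hour.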

[5] = Caspase-3/7 induction in HepG2 cells by small molecules, qHTS assay (AID 1346978); also: nearly all actives have a fitted effect of over 15% in size
How it was run: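 Wild-type HepG2 cells (2,000/well) were settled 5 h at 37 C, 5% CO2, then exposed to compounds in DMSO for 17 h. Caspase-3/7 activity was read by luminescence 30 min after adding Caspase-Glo 3/7 reagent at room temperature.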

[6] = Caspase-3/7 induction in CHO-K1 cells by small molecules, qHTS assay (AID 1346980); also: nearly all actives have a fitted effect of over 15% in size
How it was run: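 Wild-type cells were seeded at 1,500 per well and settled 5 hr at 37 C, 5% CO2, then exposed to DMSO-dissolved compounds for 17 hr. Caspase-Glo 3/7 reagent was added, and luminescence was read after 30min at room temperature.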

[7] = Caspase-3/7 induction in HepG2 cells by small molecules, qHTS cell viability counter screen (AID 1346981); also: series mostly up to about 92 µM; nearly all actives have a fitted effect of over 30% in size
How it was run: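 Counter screen for cytotoxicity: HepG2 exposed 16 hr to compounds, then CellTiter-Fluor viability signal (fluorescence, 1 hr reagent incubation).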

[8] = target: Nuclear receptor subfamily 1 group I member 2 (Homo sapiens) (UniProt O75469); assay: Human pregnane X receptor (PXR) small molecule agonists, qHTS assay (AID 1346982); also: nearly all actives have a fitted effect of over 35% in size; also: potency is read from the fitted curve at half-maximal effect
Chain of Nuclear receptor subfamily 1 group I member 2 (Homo sapiens) (O75469 whole entry, looked up): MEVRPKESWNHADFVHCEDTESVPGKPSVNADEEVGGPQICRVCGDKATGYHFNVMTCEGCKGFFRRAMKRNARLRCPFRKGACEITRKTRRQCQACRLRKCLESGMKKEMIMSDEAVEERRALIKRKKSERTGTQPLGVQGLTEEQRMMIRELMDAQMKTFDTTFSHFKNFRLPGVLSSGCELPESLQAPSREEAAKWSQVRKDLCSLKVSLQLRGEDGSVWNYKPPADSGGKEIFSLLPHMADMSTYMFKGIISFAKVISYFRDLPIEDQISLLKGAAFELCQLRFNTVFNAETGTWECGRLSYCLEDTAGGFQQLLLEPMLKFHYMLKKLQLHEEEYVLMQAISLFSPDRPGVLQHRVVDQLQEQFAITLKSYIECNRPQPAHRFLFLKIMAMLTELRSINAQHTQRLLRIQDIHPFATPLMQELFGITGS
How it was run: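 Luminescence (ONE-Glo, 30 min RT) after 24 hr compound exposure of PXR-Luc HepG2 cells; cells rested 5 hr post-plating in 5% charcoal-stripped FBS medium.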

[9] = Caspase-3/7 induction in CHO-K1 cells by small molecules, qHTS cell viability counter screen (AID 1346979); also: nearly all actives have a fitted effect of over 35% in size
How it was run: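 Multiplexed with Caspase-Glo 3/7 in CHO-K1 cells, this counter screen added CellTiter-Fluor after 16hr of compound exposure and recorded fluorescence 1hr later.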

[10] = target: Nuclear receptor subfamily 1 group I member 2 (Rattus norvegicus) (UniProt Q9R1A7); assay: Rat pregnane X receptor (rPXR) activation by small molecules, qHTS assay (AID 1346983); conditions: rPXR luciferase reporter cells, One-Glo luminescence, 24 h; max activation: stronger effect = higher value; also: nearly all actives have a fitted effect of over 20% in size
Chain of Nuclear receptor subfamily 1 group I member 2 (Rattus norvegicus) (Q9R1A7 whole entry, looked up): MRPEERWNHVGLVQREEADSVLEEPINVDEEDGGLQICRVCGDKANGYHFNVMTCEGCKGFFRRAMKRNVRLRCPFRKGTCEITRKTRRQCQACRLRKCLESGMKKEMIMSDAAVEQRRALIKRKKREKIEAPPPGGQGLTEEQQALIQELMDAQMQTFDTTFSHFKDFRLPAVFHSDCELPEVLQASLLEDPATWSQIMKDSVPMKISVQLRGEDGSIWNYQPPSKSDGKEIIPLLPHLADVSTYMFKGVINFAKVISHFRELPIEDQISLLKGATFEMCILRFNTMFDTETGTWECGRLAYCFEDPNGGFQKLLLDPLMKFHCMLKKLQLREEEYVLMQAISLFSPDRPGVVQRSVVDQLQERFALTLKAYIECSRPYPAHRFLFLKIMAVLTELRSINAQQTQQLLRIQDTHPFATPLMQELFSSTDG
How it was run: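 Cell-based rPXR luciferase reporter assay, 2,000 cells per well, rested 5hr at 37 C before compound addition in DMSO, then 24 hr at 37 C. One-Glo reagent was added and luminescence read after 30 min at room temperature.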
% is scaled to controls: 0 for no effect and ±100 for the full control effect.

COC(=O)/C=C(\C)CCC=C(C)C
inactive: outcome [1] | outcome [2] | Potency [3] | outcome [4] | outcome [5] | outcome [6] | outcome [7]

CCN(CC)CC
inactive: outcome [1] | outcome [2] | Potency [3] | outcome [4] | outcome [5] | outcome [7] | Potency [8]

CCCCCCCCS(=O)(=O)O
inactive: outcome [1] | outcome [2] | Potency [3] | outcome [5] | Potency [9] | outcome [6] | outcome [7] | Potency [8]

CC(C)(C)c1ccc(C(=O)CCCCl)cc1
inactive: outcome [1] | outcome [2] | Potency [3] | outcome [5] | Potency [9] | outcome [6] | outcome [7]
active: Potency [8] 26.6 µM

CCC(C)SSC(C)CC (stereo not given)
inactive: outcome [1] | outcome [2] | Potency [3] | outcome [5] | Potency [9] | outcome [7] | Potency [8]

COC(C)(C)CC(C)=O
inactive: outcome [1] | outcome [2] | outcome [4] | outcome [5] | Potency [9] | outcome [6] | outcome [7] | Potency [8]

CCOC(=O)CC(C(C)=O)C(C)=O
inactive: outcome [1] | outcome [2] | Potency [3] | outcome [5] | Potency [9] | outcome [7] | Potency [8]

COc1ccccc1N1CCN(CC(O)COc2cc(OC)c(OC)c(OC)c2)CC1 (stereo not given)
inactive: outcome [1] | outcome [2] | Potency [3] | outcome [5] | Potency [9] | outcome [6] | outcome [7] | Potency [8]

CCCCCCCCCCCCCCCC(=O)OC
inactive: activation [1] 0.447% [at 15.8 µM] | activity, negative = inhibition [2] 0.477% [at 10.5 µM] | activation [3] 1.74% [at 11.8 µM] | caspase activation [5] 1.29% [at 19 µM] | activity change, negative = cytotoxicity [9] 3.95% [at 19 µM] | caspase-3/7 activation [6] 1.1% [at 19 µM] | activity change, negative = cytotoxicity [7] -1.7% [at 19 µM] | activation [8] 4.26% [at 19 µM]

CCCc1ncc(C(=O)O)s1
inactive: outcome [1] | outcome [2] | Potency [3] | outcome [5] | Potency [9] | outcome [6] | outcome [7] | Potency [8]

Cc1ccc(O)c(C(=O)c2ccccc2)c1
inactive: outcome [1] | outcome [2] | outcome [4] | outcome [5] | Potency [9] | outcome [6] | outcome [7]

CC(C)CC(O)Cc1ccccc1 (stereo not given)
inactive: outcome [1] | outcome [2] | Potency [3] | outcome [5] | Potency [9] | outcome [6] | outcome [7] | Potency [8]

O=C[C@@H](O)[C@H](O)[C@H](O)CO
inactive: outcome [1] | outcome [2] | Potency [3] | outcome [5] | Potency [9] | outcome [6] | outcome [7] | Potency [8]

Nc1cc(S(=O)(=O)O)ccc1O
inactive: outcome [1] | outcome [2] | Potency [3] | outcome [5] | Potency [9] | outcome [6] | outcome [7] | Potency [8]

CC(C)(C)C(=O)CC(=O)C(C)(C)C
inactive: outcome [1] | outcome [2] | outcome [4] | outcome [5] | Potency [9] | outcome [6] | outcome [7] | Potency [8]

C[C@@H]1CCC[C@H](C)N1CCCC(O)(c1ccccc1)c1ccccn1 (stereo not given in full)
inactive: outcome [1] | outcome [2] | Potency [3] | outcome [5] | Potency [9] | outcome [7] | Potency [8]

Cc1ccc(O)c([N+](=O)[O-])c1
inactive: outcome [1] | outcome [2] | outcome [4] | outcome [5] | Potency [9] | outcome [6] | outcome [7] | Potency [8]

O=C(CCBr)N1CCN(C(=O)CCBr)CC1
inactive: outcome [1] | outcome [2] | Potency [3] | outcome [4] | outcome [5] | outcome [6] | outcome [7] | Potency [8] | max activation [10] -2.92%

CCCCCCC(=O)c1ccccc1
inactive: outcome [1] | outcome [2] | outcome [4] | outcome [5] | Potency [9] | outcome [6] | outcome [7]

O=S(=O)(O)c1ccc(Cl)cc1
inactive: outcome [1] | outcome [2] | outcome [4] | outcome [5] | Potency [9] | outcome [6] | outcome [7] | Potency [8]

O=C(OOC(=O)c1ccccc1)c1ccccc1
inactive: outcome [1] | outcome [2] | Potency [3] | outcome [5] | outcome [6] | outcome [7] | max activation [10] -2.52%

CCCCC(O)/C=C(C)/C=C/C=C/C(=O)N1CCCC1=O (stereo not given)
inactive: outcome [1] | outcome [2] | outcome [4] | outcome [5] | Potency [9] | outcome [6] | outcome [7] | Potency [8]

CC(C)(Sc1cc(C(C)(C)C)c(O)c(C(C)(C)C)c1)Sc1cc(C(C)(C)C)c(O)c(C(C)(C)C)c1
inactive: outcome [1] | outcome [2] | Potency [3] | outcome [5] | Potency [9] | outcome [6] | outcome [7] | max activation [10] -1.55%

N=C(N)S(=O)O
inactive: outcome [1] | outcome [2] | outcome [4] | outcome [5] | Potency [9] | outcome [6] | outcome [7] | Potency [8]

O=C(O)Cc1ccccc1Oc1ccc(Cl)cc1Cl
inactive: outcome [1] | outcome [2] | Potency [3] | outcome [5] | Potency [9] | outcome [6] | outcome [7]

Cc1ccccc1C#N
inactive: outcome [1] | outcome [2] | outcome [4] | outcome [5] | Potency [9] | outcome [6] | outcome [7]

CN(C)CCC[C@@]1(c2ccc(F)cc2)OCc2cc(C#N)ccc21
inactive: outcome [1] | outcome [2] | Potency [3] | outcome [5] | Potency [9] | outcome [6] | outcome [7] | Potency [8] | max activation [10] -1.39%

CC(C)C[P+](C)(CC(C)C)CC(C)C
inactive: outcome [1] | outcome [2] | Potency [3] | outcome [5] | Potency [9] | outcome [7] | Potency [8]

Source: PubChem BioAssay (Tox21)
